# From PubChem
# rTrxR1 inhibitor: qHTS Assay for Inhibitors of Mammalian Selenoprotein Thioredoxin Reductase 1 (TrxR1): qHTS; Thioredoxin reductase 1, cytoplasmic (Rattus norvegicus), O89049; recombinant rTrxR1, NADPH fluorescence consumption, selenite substrate; Potency, µM (titrated, usually from 114 µM), for inactives: at the top dose activity change, negative = inhibition, hits mostly inhibitors; 390,000 tested, 1% active; also: potency is read from the fitted curve at half-maximal effect; % is scaled to controls: 0 for no effect and ±100 for the full control effect; nearly all actives have a fitted effect of over 65% in size
#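 Rat TrxR1 (90 nM in the dispensed reagent) was pre-reduced with 400 uM NADPH for 5 min at room temperature, then incubated with compound for 15 min. After 400 uM selenite was added, NADPH fluorescence (Ex 340/Em 450 nm) was followed for 8 min.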
# RGS4 inh: Inhibitors of Regulator of G Protein Signaling (RGS) 4: qHTS; 390,000 tested, 0.039% active; Regulator of G-protein signaling 4 (Homo sapiens), P49798; AID 504845, 2011; Potency, µM (titrated, usually from 114 µM), for inactives: at the top dose activity change, negative = inhibition, hits mostly inhibitors; Transcreener GDP fluorescence polarization, RGS4-accelerated GTP hydrolysis; also: potency is read from the fitted curve at half-maximal effect; % is scaled to controls: 0 for no effect and ±100 for the full control effect; nearly all actives have a fitted effect of over 75% in size
#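 MLSMR compounds (23 nl, pin-transferred) preincubated 10 min at room temperature with a 500nM (2x) first reagent, then RGS4 at 900nM (2x) plus Transcreener GDP mix added; fluorescence polarization (620/688 nm) read before and after 90 min at 30 °C.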
# Eya2 inh: qHTS Assay for Inhibitors of the Phosphatase Activity of Eya2; Protein phosphatase EYA2 (Homo sapiens), O00167; recombinant Eya2, OMFP fluorescence dephosphorylation (OMFP is methylfluorescein phosphate); Potency, µM (top dose mostly 76.9 µM), inactives show at the top dose activity, negative = inhibition, most hits filed as inhibitors; 330,000 tested, 0.006% active; AID 488837, 2010; also: potency is read from the fitted curve at half-maximal effect; % is scaled to controls: 0 for no effect and ±100 for the full control effect
#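 Eya2 protein (added as 0.2 uM solution) was preincubated with compound for 10 min at ambient temperature in 50 mM HEPES pH 7.5, 50 mM NaCl, 5 uM MgCl2, 0.05% BSA, 1 mM DTT. OMFP (added at 50 uM) then reacted 10 min; fluorescence read at 485/525 nm.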
# TrxR1 substrate: qHTS Assay for Substrates of Mammalian Selenoprotein Thioredoxin Reductase 1 (TrxR1): qHTS; 390,000 tested, 0.01% active; AID 588456, 2011; purified TrxR1 substrate turnover, NADPH consumption readout; Potency, µM (titrated, usually from 114 µM), inactives show top-dose activity change, negative = substrate turnover; also: potency is read from the fitted curve at half-maximal effect; % is scaled to controls: 0 for no effect and ±100 for the full control effect; nearly all actives have a fitted effect of over 50% in size
#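 Rat TrxR1, dispensed at 90 nM, was prereduced with 400 uM NADPH (final) for 5 min at ~22 deg C, then incubated with compound 15 min before 400 uM selenite. A first-read NADPH fluorescence drop versus no-compound background flagged substrates.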
# mIDH1 inhibitor: qHTS for Inhibitors of mutant isocitrate dehydrogenase 1 (IDH1): qHTS. IDH1-R132H enzyme, NADPH consumption, diaphorase/resazurin fluorescence. Potency, µM (top dose mostly 76.6 µM), for inactives: top-dose activity change, negative = inhibition, most hits filed as inhibitors. 390,000 tested, 0.093% active. AID 602179, 2012; also: potency is read from the fitted curve at half-maximal effect; % is scaled to controls: 0 for no effect and ±100 for the full control effect; nearly all actives have a fitted effect of over 65% in size
# Target sequence (O75874 whole entry R132H, stated change not applied): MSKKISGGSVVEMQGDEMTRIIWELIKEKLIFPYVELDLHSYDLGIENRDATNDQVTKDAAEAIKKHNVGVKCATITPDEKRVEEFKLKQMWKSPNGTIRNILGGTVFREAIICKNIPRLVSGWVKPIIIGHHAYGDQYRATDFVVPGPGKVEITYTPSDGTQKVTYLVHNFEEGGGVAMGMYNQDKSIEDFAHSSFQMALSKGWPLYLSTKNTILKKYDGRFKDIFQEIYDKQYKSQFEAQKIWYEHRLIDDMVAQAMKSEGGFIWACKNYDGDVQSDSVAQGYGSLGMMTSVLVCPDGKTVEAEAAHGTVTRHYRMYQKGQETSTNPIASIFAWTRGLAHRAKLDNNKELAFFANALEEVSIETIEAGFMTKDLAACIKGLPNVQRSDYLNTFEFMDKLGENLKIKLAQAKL
#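 IDH1-R132H (0.5 ug/mL dispensed) in pH 7.5 Tris buffer was preincubated 30 min with compound, then given a substrate mix of 0.016 mM NADPH and 2 mM alpha-KG for 80 min at room temperature; remaining NADPH was read by diaphorase/resazurin fluorescence.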
# IDH1 autofl: qHTS for Inhibitors of mutant isocitrate dehydrogenase 1 (IDH1): Cherrypicks Autofluorescence Interference; shares compounds with mIDH1 inhibitor; Resorufin detection reagent fluorescence interference, cell-free; inhibition of signal, % at 51.2 µM; 750 tested, under 10 active; AID 623980, 2012;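 also: 0% = wells with normal resorufin and full inhibition = wells lacking resorufin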
# WT IDH1 inh: qHTS for Inhibitors of mutant isocitrate dehydrogenase 1 (IDH1): Cherrypicks in WT IDH1; shares compounds with mIDH1 inhibitor; WT IDH1 enzyme, NADPH diaphorase/resazurin fluorescence; Potency, µM (titrated, usually from 115 µM), without a hit: at the highest dose activity change, negative = inhibition, hits mostly inhibitors; 750 tested, 9% active; AID 623995, 2012;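 also: potency is read from the fitted curve at half-maximal effect; 0% = full WT IDH1 enzyme control and full inhibition = no enzyme wells; nearly all actives have a fitted effect of over 55% in size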
# Target sequence (O75874 whole entry, looked up): as the sequence (O75874 whole entry R132H, stated change not applied) above, with H132R counted along it
# IDH1 R132H conf: qHTS for Inhibitors of mutant isocitrate dehydrogenase 1 (IDH1): Confirmation of Cherrypicks; shares compounds with mIDH1 inhibitor; IDH1 R132H enzyme, NADPH diaphorase/resazurin fluorescence; Potency, µM (highest dose often 76.6 µM), inactives show at the highest dose activity change, negative = inhibition, hits mostly inhibitors; 750 tested, 83% active; AID 624002, 2012; also: potency is read from the fitted curve at half-maximal effect; nearly all actives have a fitted effect of over 50% in size
# * hit, by the source's call; u = inconclusive; x = no result shown; [ ] = remark or other dose. Rows were chosen to be rich in hits. Some 1.1% of all compounds tested hit in one or more screens of this group. Calls follow the shape of the dose curve; as a rule, active = well fitted curve in the direction sought with a large enough effect; inconclusive = small, poorly fitted or top-dose-only effect, or another doubt; inactive = no such curve, though single readings can be large; an effect the other way counts as inactive or inconclusive.
SMILES,rTrxR1 inhibitor,RGS4 inh,Eya2 inh,TrxR1 substrate,mIDH1 inhibitor,IDH1 autofl,WT IDH1 inh,IDH1 R132H conf
Cc1ccc(-n2c(=O)c3c(C)c(C(=O)N(C)C)sc3n(Cc3ccccc3C)c2=O)cc1C,13.3%[57.1 µM],1.7%,x,-0.5%[57.1 µM],u,-4.7,2.0%,22.4µM*
Cc1c(C(=O)Nc2ccc(F)cc2F)sc2nc3n(c(=O)c12)N=C(c1ccccc1)CS3,11.4%[57.1 µM],-0.3%,x,-0.5%[57.1 µM],-12.9%,x,x,x
CC(=O)c1ccc(NS(=O)(=O)c2cccc(S(=O)(=O)c3ccc(Cl)cc3)c2)cc1,1.0%,16.7%,x,-5.5%,u,7.2,-0.8%,44.7µM*
O=C(N/N=C/C=C\c1ccco1)c1cccnc1,u,-36.9%,6.7%,-10.7%,-0.2%,x,x,x
CCOc1ccc(C2c3c(-c4ccccc4O)n[nH]c3C(=O)N2Cc2cccnc2)cc1OC (stereo unspecified),4.0%,15.6%,x,-5.6%,u,0.5,-11.9%,31.6µM*
COc1ccccc1CN1C[C@@H]2C[C@@H](c3ccc4nsnc4c3)N3CCC[C@@]23C1=O,u,-7.2%,-26.0%,2.4%,-1.5%,x,x,x
COc1ccc(-c2oc3cc(OC(C)=O)cc(OC(C)=O)c3c(=O)c2OC)cc1,13.6%,6.7%,x,20.6%,u,-2.9,-3.9%,28.2µM*
CC[C@]1(C(=O)OC)[C@H]2C(=O)N(C)C(=O)[C@H]2[C@H]2CN=C(SCc3ccccc3)N21,15.5%,-2.5%,4.4%,6.4%,-1.0%[38.3 µM],x,x,x
COCCCN1C(=O)/C(=C\c2cccs2)C(C(=O)OC)=C1C,-8.4%,-3.6%,-11.6%,-4.4%,8.2%,x,x,x
COc1ccc(C2=NO[C@@H]3[C@@H]4C[C@@H]([C@H]5C(=O)N(c6ccc7c(c6)OCO7)C(=O)[C@@H]45)[C@H]23)cc1OC,10.1%,-8.9%,2.8%,5.9%,0.1%,x,x,x
Cc1cnc(C(=O)OCC(=O)NC(=O)NC(C)C)cn1,7.8%,-40.8%,9.9%,0.9%,10.0%,x,x,x
O=C(CCC(=O)N1CCN(c2ccccn2)CC1)c1cccs1,12.0%,21.5%,-30.0%,7.0%,6.1%,x,x,x
CCOC(=O)/C=C/C(=O)N1CCc2ccccc21,u,58.1%,4.0%,-13.3%,7.7%,x,x,x
COc1ccc(-c2coc3cc(OC(C)=O)ccc3c2=S)cc1,6.9%[2.29 µM],-47.3%,x,-0.2%[2.29 µM],46.5µM*,-4.0,7.5%,u
Cc1oc2cc3oc(=O)c(CC(=O)N4CCCCC4)c(C)c3cc2c1C,1.9%,7.7%,x,-1.1%,-11.0%,x,x,x
